According to the supplement of paper PMC10849652:
About 8,800 targets were measured; listed, in parts, are those with a hit and a random draw of the rest. About 0.5% of all pairs of compound and target were hits. A number with no mark means an inactive call.

Experiments:
Experiment in all cases: log2 fold change, soluble protein after heating vs DMSO (PISA); higher = thermal stabilisation; K562 lysate, 10 uM; active = over 0.2 and 3.5 SD of the protein, either way, in both replicates (recomputed)
nilotinib = compound: Cc1cn(-c2cc(NC(=O)c3ccc(C)c(Nc4nccc(-c5cccnc5)n4)c3)cc(C(F)(F)F)c2)cn1 [nilotinib]
Procedure, shortened: (§1)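 Thermal stability, expressed as log-two fold change relative to solvent controls, is given from duplicates. Crude K562 extract in PBS pH 7.4 with 1 mM MgCl2, at 1 mg/mL protein, was treated with 10 μM compound for 30 min and heated in aliquots for 3 min across 48°C-58°C. After pooling, adjustment to 0.5% NP-40 at 4°C and centrifugation at 21,000xg for 90 min, supernatant protein was measured by TMTpro 16plex LC-MS/MS with channel sums equalised.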

[1] = compound: Cc1nc(Nc2n[nH]c3c2CN(C(=O)N[C@H](CN(C)C)c2ccccc2)C3(C)C)c2sccc2n1
Procedure, shortened: as §1

dasatinib = compound: Cc1nc(Nc2ncc(C(=O)Nc3c(C)cccc3Cl)s2)cc(N2CCN(CCO)CC2)n1 [dasatinib]
Procedure, shortened: as §1

[2] = compound: Cc1ncc(-c2ccnc(Nc3ccc(S(C)(=O)=O)cc3)n2)n1C(C)C
Procedure, shortened: as §1

[3] = compound: Cn1cc(-c2ccc3c(c2)CCN3C(=O)Cc2cccc(C(F)(F)F)c2)c2c(N)ncnc21
Procedure, shortened: as §1

quisinostat = compound: Cn1cc(CNCC2CCN(c3ncc(C(=O)NO)cn3)CC2)c2ccccc21 [quisinostat]
Procedure, shortened: as §1

tipifarnib = compound: Cn1cncc1[C@@](N)(c1ccc(Cl)cc1)c1ccc2c(c1)c(-c1cccc(Cl)c1)cc(=O)n2C [tipifarnib]
Procedure, shortened: as §1

[4] = compound: NC(=O)Nc1cc(-c2cccc(F)c2)sc1C(=O)N[C@H]1CCCNC1
Procedure, shortened: as §1

[5] = compound: NC(=O)c1cnc(N[C@@H]2CCCC[C@@H]2N)nc1Nc1cccc(-n2nccn2)c1
Procedure, shortened: as §1

[6] = compound: NC1(c2ccc(-c3nc4ccn5c(=O)[nH]nc5c4cc3-c3ccccc3)cc2)CCC1
Procedure, shortened: as §1

[7] = compound: NCC(=O)Nc1ccc(-n2nc(C(F)(F)F)cc2-c2ccc3c(ccc4ccccc43)c2)cc1
Procedure, shortened: as §1

vorinostat = compound: O=C(CCCCCCC(=O)Nc1ccccc1)NO [vorinostat]
Procedure, shortened: as §1

silmitasertib = compound: O=C(O)c1ccc2c(c1)nc(Nc1cccc(Cl)c1)c1ccncc12 [silmitasertib]
Procedure, shortened: as §1

[8] = compound: O=C1NC(=O)C(c2cnc3ccccn23)=C1c1cn2c3c(cc(F)cc13)CN(C(=O)N1CCCCC1)CC2
Procedure, shortened: as §1

entospletinib = compound: c1cn2cc(-c3ccc4cn[nH]c4c3)nc(Nc3ccc(N4CCOCC4)cc3)c2n1 [entospletinib]
Procedure, shortened: as §1

Sequence of UniProt Q3T8J9 (Q3T8J9 whole entry, looked up): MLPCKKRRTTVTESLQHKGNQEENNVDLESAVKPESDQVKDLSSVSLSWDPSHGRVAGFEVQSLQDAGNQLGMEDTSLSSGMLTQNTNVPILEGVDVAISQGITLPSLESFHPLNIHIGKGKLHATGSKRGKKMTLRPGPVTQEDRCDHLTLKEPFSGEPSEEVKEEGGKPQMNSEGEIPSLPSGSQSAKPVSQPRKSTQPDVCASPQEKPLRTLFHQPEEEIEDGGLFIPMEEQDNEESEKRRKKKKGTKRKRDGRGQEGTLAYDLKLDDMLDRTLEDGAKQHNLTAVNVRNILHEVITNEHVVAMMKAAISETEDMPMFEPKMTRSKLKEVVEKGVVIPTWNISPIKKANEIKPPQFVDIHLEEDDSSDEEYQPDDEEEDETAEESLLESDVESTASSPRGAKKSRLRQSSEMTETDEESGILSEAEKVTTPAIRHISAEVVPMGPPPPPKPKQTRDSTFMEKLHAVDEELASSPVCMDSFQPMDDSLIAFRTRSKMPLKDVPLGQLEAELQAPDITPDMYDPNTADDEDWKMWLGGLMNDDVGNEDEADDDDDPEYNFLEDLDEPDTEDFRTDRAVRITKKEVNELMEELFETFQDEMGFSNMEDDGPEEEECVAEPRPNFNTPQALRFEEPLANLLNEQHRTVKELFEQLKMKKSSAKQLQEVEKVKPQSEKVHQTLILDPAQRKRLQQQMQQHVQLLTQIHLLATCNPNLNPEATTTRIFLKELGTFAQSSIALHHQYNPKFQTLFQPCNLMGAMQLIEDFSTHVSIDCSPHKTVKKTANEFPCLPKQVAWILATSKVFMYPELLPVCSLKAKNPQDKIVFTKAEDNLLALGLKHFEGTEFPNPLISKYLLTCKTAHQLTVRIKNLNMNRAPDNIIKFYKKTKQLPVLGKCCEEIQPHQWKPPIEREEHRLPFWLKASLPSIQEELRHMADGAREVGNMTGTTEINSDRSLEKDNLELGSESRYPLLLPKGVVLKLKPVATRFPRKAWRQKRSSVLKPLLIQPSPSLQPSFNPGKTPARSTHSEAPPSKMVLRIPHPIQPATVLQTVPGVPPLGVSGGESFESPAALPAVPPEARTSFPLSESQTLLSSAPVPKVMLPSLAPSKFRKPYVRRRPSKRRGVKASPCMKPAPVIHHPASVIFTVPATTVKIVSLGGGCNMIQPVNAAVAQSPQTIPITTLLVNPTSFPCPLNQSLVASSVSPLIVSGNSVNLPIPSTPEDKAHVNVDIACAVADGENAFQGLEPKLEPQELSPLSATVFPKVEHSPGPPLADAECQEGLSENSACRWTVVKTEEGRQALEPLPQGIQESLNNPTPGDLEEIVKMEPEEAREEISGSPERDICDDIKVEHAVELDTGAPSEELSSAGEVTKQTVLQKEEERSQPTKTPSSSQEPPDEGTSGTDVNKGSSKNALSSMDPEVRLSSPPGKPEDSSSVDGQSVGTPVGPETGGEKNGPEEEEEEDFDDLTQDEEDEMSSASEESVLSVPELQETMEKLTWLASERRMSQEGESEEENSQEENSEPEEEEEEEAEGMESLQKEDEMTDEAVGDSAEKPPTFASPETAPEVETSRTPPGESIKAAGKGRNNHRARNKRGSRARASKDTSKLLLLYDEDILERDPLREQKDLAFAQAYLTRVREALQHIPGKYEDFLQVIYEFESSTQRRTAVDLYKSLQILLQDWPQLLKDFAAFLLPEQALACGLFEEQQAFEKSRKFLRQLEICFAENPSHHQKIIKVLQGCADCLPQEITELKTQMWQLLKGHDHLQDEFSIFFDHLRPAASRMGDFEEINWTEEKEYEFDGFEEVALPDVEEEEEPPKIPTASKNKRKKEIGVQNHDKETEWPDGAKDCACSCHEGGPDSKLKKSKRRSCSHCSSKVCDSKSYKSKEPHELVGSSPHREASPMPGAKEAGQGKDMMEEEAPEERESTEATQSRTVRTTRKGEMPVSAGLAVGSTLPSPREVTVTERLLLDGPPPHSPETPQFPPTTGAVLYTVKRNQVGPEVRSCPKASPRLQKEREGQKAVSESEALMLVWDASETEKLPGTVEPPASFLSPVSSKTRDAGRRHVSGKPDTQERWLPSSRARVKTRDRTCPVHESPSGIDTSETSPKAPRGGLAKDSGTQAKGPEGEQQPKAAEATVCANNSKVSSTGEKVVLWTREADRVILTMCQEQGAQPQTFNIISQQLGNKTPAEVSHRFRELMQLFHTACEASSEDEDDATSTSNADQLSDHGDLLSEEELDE
Sequence of UniProt Q99714 (Q99714 whole entry, looked up): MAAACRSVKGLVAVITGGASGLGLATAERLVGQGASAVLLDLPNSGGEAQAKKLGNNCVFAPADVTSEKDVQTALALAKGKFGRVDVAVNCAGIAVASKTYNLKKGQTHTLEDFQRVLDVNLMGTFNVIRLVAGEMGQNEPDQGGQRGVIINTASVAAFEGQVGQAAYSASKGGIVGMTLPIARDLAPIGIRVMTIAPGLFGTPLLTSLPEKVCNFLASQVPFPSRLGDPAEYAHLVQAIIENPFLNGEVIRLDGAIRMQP
Sequence of UniProt Q9H9Y4 (Q9H9Y4 whole entry, looked up): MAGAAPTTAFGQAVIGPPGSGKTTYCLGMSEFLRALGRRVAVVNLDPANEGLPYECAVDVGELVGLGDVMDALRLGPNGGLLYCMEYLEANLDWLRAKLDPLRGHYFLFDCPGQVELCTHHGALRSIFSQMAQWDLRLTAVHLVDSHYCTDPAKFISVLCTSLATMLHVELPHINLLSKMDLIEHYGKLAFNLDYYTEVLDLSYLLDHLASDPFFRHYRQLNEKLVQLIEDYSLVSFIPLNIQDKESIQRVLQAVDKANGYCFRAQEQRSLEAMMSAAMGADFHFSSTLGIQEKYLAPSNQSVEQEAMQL
Sequence of UniProt O15357 (O15357 whole entry, looked up): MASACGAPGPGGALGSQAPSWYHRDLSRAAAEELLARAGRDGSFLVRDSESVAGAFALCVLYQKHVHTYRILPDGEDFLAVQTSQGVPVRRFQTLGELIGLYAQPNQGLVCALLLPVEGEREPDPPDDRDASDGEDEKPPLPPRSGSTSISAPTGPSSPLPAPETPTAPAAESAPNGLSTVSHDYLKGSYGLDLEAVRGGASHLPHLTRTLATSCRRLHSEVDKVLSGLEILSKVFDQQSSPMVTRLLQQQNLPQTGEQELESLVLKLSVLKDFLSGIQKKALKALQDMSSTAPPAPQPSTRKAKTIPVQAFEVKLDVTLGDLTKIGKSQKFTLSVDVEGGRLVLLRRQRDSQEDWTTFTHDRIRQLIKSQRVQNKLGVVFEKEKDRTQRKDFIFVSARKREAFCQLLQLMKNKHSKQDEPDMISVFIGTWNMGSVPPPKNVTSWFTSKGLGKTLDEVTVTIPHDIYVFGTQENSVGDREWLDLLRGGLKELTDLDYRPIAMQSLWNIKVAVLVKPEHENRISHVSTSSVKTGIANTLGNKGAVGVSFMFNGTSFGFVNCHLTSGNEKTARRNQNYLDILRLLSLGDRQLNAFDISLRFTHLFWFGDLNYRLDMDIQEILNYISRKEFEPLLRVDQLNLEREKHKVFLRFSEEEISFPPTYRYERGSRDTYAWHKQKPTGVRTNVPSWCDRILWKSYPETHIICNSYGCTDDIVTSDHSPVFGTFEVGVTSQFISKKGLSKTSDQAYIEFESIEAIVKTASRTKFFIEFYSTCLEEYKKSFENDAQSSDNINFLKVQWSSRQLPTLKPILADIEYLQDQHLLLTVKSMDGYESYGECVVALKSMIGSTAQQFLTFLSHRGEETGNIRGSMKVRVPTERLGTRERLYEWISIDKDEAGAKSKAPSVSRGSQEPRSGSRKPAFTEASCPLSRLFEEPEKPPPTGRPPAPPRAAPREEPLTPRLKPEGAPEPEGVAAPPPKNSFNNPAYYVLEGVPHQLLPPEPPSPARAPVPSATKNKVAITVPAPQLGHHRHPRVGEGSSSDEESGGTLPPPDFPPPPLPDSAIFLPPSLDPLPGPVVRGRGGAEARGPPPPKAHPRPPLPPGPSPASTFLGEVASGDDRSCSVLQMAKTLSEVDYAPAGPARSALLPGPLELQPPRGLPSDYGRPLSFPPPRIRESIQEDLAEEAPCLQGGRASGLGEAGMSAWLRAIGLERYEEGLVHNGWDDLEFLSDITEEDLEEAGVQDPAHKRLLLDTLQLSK
Sequence of UniProt Q9H4A5 (Q9H4A5 whole entry, looked up): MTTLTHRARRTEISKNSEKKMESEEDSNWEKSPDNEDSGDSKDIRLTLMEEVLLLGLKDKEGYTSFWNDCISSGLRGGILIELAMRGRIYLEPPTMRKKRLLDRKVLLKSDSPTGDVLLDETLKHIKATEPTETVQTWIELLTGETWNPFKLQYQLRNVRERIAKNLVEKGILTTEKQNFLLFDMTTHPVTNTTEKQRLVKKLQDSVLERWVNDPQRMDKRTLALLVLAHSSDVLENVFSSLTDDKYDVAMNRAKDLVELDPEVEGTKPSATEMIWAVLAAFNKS
Sequence of UniProt Q6DN03 (Q6DN03 whole entry, looked up): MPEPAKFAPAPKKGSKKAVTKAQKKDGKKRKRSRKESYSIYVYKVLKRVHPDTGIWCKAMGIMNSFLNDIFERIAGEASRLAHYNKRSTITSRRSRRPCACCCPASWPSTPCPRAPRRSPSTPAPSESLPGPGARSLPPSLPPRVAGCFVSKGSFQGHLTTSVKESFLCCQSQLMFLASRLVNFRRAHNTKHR
Sequence of UniProt Q92759 (Q92759 whole entry, looked up): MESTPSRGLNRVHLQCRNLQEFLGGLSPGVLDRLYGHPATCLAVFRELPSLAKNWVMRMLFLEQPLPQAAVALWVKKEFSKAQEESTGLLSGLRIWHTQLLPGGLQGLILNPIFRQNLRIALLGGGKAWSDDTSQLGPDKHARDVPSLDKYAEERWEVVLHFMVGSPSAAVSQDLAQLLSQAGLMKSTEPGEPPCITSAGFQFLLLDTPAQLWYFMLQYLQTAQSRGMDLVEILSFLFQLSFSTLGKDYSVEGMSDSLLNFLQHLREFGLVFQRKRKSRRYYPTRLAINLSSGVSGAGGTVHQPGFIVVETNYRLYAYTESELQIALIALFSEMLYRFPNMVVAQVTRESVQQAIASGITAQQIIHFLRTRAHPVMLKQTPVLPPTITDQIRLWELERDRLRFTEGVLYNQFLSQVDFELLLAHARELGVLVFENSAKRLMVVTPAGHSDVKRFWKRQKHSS

Target | log2 fold change (nilotinib) | log2 fold change [1] | log2 fold change (dasatinib) | log2 fold change [2] | log2 fold change [3] | log2 fold change (quisinostat) | log2 fold change (tipifarnib) | log2 fold change [4] | log2 fold change [5] | log2 fold change [6] | log2 fold change [7] | log2 fold change (vorinostat) | log2 fold change (silmitasertib) | log2 fold change [8] | log2 fold change (entospletinib)
IFITM3 (UniProt Q01628) | 0.068 | 0.055 | 0.049 | -0.013 | 0.064 | -0.069 | -0.136 | -0.044 | -0.133 | -0.051 | -0.02 | 0.067 | -0.129 | 0.069 | 0.059
INTS5 (UniProt Q6P9B9) | 0.11 | -0.093 | -0.012 | 0.062 | 0.055 | -0.002 | 0.294 | 0.043 | -0.064 | 0.081 | -0.045 | -0.56 (active) | 0.088 | 0.039 | 0.093
HELQ (UniProt Q8TDG4) | -0.486 (active) | -0.433 (active) | 0.021 | 0.051 | -0.028 | -0.024 | 0.033 | -0.013 | 0.122 | 0.009 | -0.003 | 0.001 | 0.076 | 0.017 | -0.103
IFNGR1 (UniProt P15260) | 0.227 | -0.068 | -0.018 | 0.133 | -0.125 | 0.047 | -0.08 | 0.013 | 0.084 | -0.101 | 0.15 | 0.147 | -0.006 | 0.046 | -0.042
IMPDH2 (UniProt P12268) | 0 | -0.009 | -0.036 | -0.009 | 0.004 | -0.073 | 0.029 | 0.006 | -0.016 | 0.031 | 0.002 | -1.14 (active) | 0.004 | 0.004 | 0.014
HSPA8 (UniProt P11142) | -0.01 | 0.002 | 0.013 | 0.004 | -0.007 | 0.022 | 0 | -0.024 | -0.008 | 0.003 | -0.008 | 0.105 | -0.009 | -0.011 | -0.002
GNE isoform 2 (UniProt Q9Y223) | -0.013 | -0.003 | 0.003 | -0.081 | 0.025 | -0.042 | 0.008 | 0.061 | -0.008 | -0.006 | 0.056 | -0.443 (active) | 0.023 | 0.012 | 0.017
GPN2 (UniProt Q9H9Y4) | -0.065 | 0.046 | 0.062 | -0.009 | -0.046 | -0.022 | 0.013 | -0.008 | 0.01 | -0.034 | 0.006 | -0.093 | 0.009 | -0.062 | 0.203
GSTZ1 (UniProt G3V4T6) | 0.026 | 0.009 | -0.024 | -0.016 | 0.083 | 0.016 | 0.014 | 0.029 | -0.012 | -0.007 | 0.088 | 0.167 | -0.002 | -0.015 | -0.031
GPX4 (UniProt P36969) | -0.011 | -0.001 | 0.01 | 0.039 | -0.024 | -0.012 | -0.009 | 0.02 | -0.011 | 0.011 | -0.007 | -0.306 (active) | 0.017 | -0.023 | 0.037
GTF2H4 (UniProt Q92759) | 0.006 | 0.021 | 0.003 | 0.019 | -0.011 | -0.029 | -0.008 | 0.07 | 0.04 | -0.08 | 0.01 | -0.24 (active) | -0.021 | -0.021 | 0.046
KEAP1 (UniProt Q14145) | -0.01 | 0.01 | -0.023 | -0.014 | -0.044 | -0.078 | -0.02 | 0.011 | 0.022 | -0.002 | -0.019 | -0.262 (active) | -0.008 | -0.022 | 0.001
GOLPH3L (UniProt Q9H4A5) | -0.045 | 0.033 | 0 | -0.006 | 0.01 | -0.026 | 0.018 | 0.094 | 0.013 | -0.039 | -0.061 | -0.035 | -0.002 | 0.047 | 0.048
KCTD20 (UniProt Q7Z5Y7) | 0.054 | -0.021 | -0.096 | 0.074 | 0.039 | -0.138 | -0.028 | 0.109 | 0.089 | -0.007 | -0.137 | -0.323 (active) | 0.035 | 0.053 | 0.091
GON4L (UniProt Q3T8J9) | 0.003 | 0.012 | 0.025 | 0.067 | 0.041 | -0.061 | -0.01 | 0.019 | -0.02 | 0.022 | -0.051 | -0.162 | 0.066 | -0.076 | 0.067
GRB10 (UniProt Q13322) | 0.053 | -0.028 | -0.003 | 0.026 | 0.04 | -0.065 | -0.058 | 0.008 | -0.056 | 0.008 | -0.001 | -0.402 (active) | 0.065 | 0.008 | 0.007
HIST2H2BC (UniProt Q6DN03) | 0.003 | -0.021 | 0.051 | -0.01 | -0.079 | -0.014 | 0.037 | 0.016 | -0.01 | 0.058 | 0.018 | 0.133 | -0.098 | -0.019 | -0.062
HSD17B10 (UniProt Q99714) | 0 | -0.044 | -0.034 | -0.001 | -0.017 | -0.01 | 0.008 | 0.013 | -0.002 | 0.005 | 0.04 | -0.826 (active) | -0.011 | -0.025 | -0.004
ISCA1 isoform 2 (UniProt Q9BUE6) | 0.043 | 0.251 | 0 | 0.111 | -0.002 | 0.025 | 0.026 | -0.05 | -0.007 | 0.013 | -0.005 | 0.043 | 0.015 | 0.004 | 0.071
INPPL1 (UniProt O15357) | -0.007 | -0.001 | -0.031 | -0.02 | 0.035 | 0 | -0.026 | 0.032 | 0.028 | 0.003 | 0.025 | -0.528 (active) | 0.057 | 0.017 | -0.015
